The whole screen tested about 52,000 compounds, of which about 4,300 (8.3%) were called active. For the sample, actives were picked, then their nearest neighbours and some compounds at random. Unmarked numbers belong to inactive results. Rule as the data show it: active = survival mostly below about 52% (no sharp cut-off); inactive = mostly above about 56%.

For this assay, the system named is DeltatarO mutant. Description: growth inhibition of S. aureus wild type versus tarO mutant, primary screen, teichoic acid synthesis inhibitors, RN4220, OD600 (AID 463173). The settings on record: OD600, 18 h, stronger effect = lower value, screened at 18.75 µg/mL (by protocol).
Turning to `COc1ccc(CNC(=O)CCS(=O)(=O)c2ccc3c(c2)oc(=O)n3C)cc1`, the survival is 75%.
With `O=C(Nc1cccc(Cl)c1Cl)c1cc2nc(-c3ccc(Cl)cc3)cc(C(F)(F)F)n2n1`, the survival is 93%.
As for `Clc1ccc(NC2CCCCC2)nn1`, the figure is 66% (active); as for `COc1ccc(Cc2nc3c4cnn(-c5ccccc5F)c4ncn3n2)cc1`, 81%.
As for `Cc1cc(C)c(S(=O)(=O)Nc2ccc(-c3ccc(N4CCCCCC4)nn3)cc2)c(C)c1`, the figure is 84%; as for `COc1cc(NC(=O)N2CCC3(CC2)Nc2ccccc2-n2cccc23)cc(OC)c1OC`, 101%; as for `CCn1c(=O)n(CC)c2cc(N3CCCCC3)c(NC(=O)Nc3ccccc3C(F)(F)F)cc21`, 101%.
As for `Nc1c(C(=O)Nc2cccc(Cl)c2)sc2nc3c(cc12)CN(Cc1ccccc1)CC3`, the figure is 69%; as for `COc1ccc2oc(=O)cc(CN3CCN(c4ccccc4F)CC3)c2c1`, 72%; as for `CCN(CC)CCNC(=O)c1c(C)oc2ncnc(N3CCOCC3)c12`, 130%.
As to `COc1ccc(CC(=O)NCc2nc3cccnc3n2Cc2ccc(C)cc2)cc1`, the survival was 92%.
With `Cc1ccc(Cl)cc1NC(=O)C1CCCN(S(=O)(=O)c2c(C)noc2/C=C/N(C)C)C1` (stereo not given), the survival is 51%.
As for `COc1ccc(-c2noc(C3CC(=O)N(c4cc(C)cc(C)c4)C3)n2)cc1` (stereo not given), the figure is 91%; as for `CC1CCCN(c2nc3c(-c4ccc(Cl)cc4)nnn3c3ccccc23)C1` (stereo not given), 87%; as for `COc1ccc(CNC(=O)Nc2ccc3c(c2)N(C)C(=O)c2ccccc2S3)cc1OC`, 61%.
As for `Cc1ccc(CNC(=O)CCCc2nnc3n(CC(C)C)c(=O)c4sccc4n23)cc1`, the figure is 101%.
As for `COc1ccc(OC)c(NC(=O)c2ccc3c(SCC(=O)O)c4c(nc3c2)CCCC4)c1`, the figure is 64%.
`CCc1ccc(CNC(=O)c2ccc(-c3nc(CS(=O)(=O)c4ccccc4)c(C)o3)cc2)cc1`: the survival was 54%.
As for `CCCCNC(=O)CN1C(=O)COc2ccc(S(=O)(=O)N3CCCCCC3)cc21`, the figure is 80%; as for `O=C(Cn1c(=O)oc2cc(Cl)ccc21)Nc1cccc(C(F)(F)F)c1`, 89%.
For the compound `CCCCSc1nnc2[nH]c(=O)cc(C)n12`, the survival was 99%.
On to `CCOc1ccc2nc(NC(=O)c3cc(=O)c4ccc(C)cc4o3)sc2c1`, for which the survival is 25% (active).
As for `COc1ccc(NC(=O)Cn2cc(C(=O)c3ccccc3)c(=O)c3cc(OC)ccc32)c(OC)c1`, the figure is 92%; as for `Clc1ccccc1CNc1nc2ccccc2c2nc(-c3cccnc3)nn12`, 86%.
As for `CN(Cc1ccccc1)c1ccc(-c2nc(-c3ccco3)no2)cc1[N+](=O)[O-]`, the figure is 52%; as for `O=C(NCCSc1c(-c2ccc(Cl)cc2)[nH]c2ccccc12)c1ccc(S(=O)(=O)N2CCOCC2)cc1`, 68%.
As for `Cc1ccc(NC(=O)CCC(=O)N2Cc3ccccc3Oc3ncccc32)cc1Cl`, the figure is 83%; as for `COc1ccc(N(C(=O)c2ccco2)C(C(=O)NC2CCCC2)c2cc(OC)c(OC)c(OC)c2)cc1` (stereo not given), 84%; as for `CCOC(=O)c1cc(-c2ccccc2)n(CC(=O)NCc2ccc(C)cc2)c1C`, 37% (active).
With `CC(=O)c1cccc(-n2c(CCC(=O)O)ccc2-c2ccccc2)c1`, the survival is 74%.
As for `COc1ccc(S(=O)(=O)N(CCc2ccccc2)CC(=O)Nc2cc(C)cc(C)c2)cc1OC`, the figure is 54%.
As for `O=C(CNC(=O)c1ccc(Cl)cc1)OCc1cc(=O)n2nc(C3CCCCC3)sc2n1`, the figure is 90%; as for `COc1ccc(CCNC(=O)C2CCCN(c3nc4c(C)cc(C)cc4s3)C2)cc1OC` (stereo not given), 81%.
On to `CC1(C)Oc2ccc(C(=O)Nc3ccccc3)cc2N(CC(=O)N2CCCC2)C1=O`, for which the survival was 103%.
For `COc1ccccc1-c1nnc(C2CCN(S(=O)(=O)c3ccccc3)CC2)o1`, the survival was 84%.
As for `Cc1ccccc1NC(=O)c1sc2nc(-c3cc4ccccc4oc3=O)[nH]c(=O)c2c1C`, the figure is 52%.
As for `COc1cccc(CNC(=O)Cn2c(SCC(=O)Nc3ccc(C)c(C)c3)nc3ccccc32)c1`, the figure is 87%; as for `Cc1ccc(-c2ccc(=O)n(Cc3cc(C)ccc3C)n2)cc1`, 57% (active); as for `Cc1cccc(Cn2c(-c3ccccc3)nc3ccccc32)c1`, -2% (active).
As for `COc1cccc(-c2cnc(NCc3ccccc3Cl)n2C)c1`, the figure is 51%; as for `O=C(Nc1ccc(Cl)cc1)c1cc2nc(-c3ccc4c(c3)OCO4)cc(C(F)(F)F)n2n1`, 83%; as for `O=C(NC1CCCCC1)C1OC(c2ccccc2)OC1C(=O)NC1CCCCC1` (stereo not given), 86%.
Consider `O=c1[nH]c2nonc2nc1/C=C(\O)c1ccccc1`, for which the survival was 15% (active).
As for `Cc1cccc(C(=O)Nc2sc3c(c2C(=O)O)CCCC3)c1`, the figure is 23% (active); as for `CCCOc1ccc(C2c3c(oc4ccccc4c3=O)C(=O)N2c2nc(C)c(C(=O)OCC)s2)cc1` (stereo not given), 60%; as for `Cc1cc(Nc2cccc(Cl)c2)nc2ccc(NC(=O)c3cccnc3)cc12`, 91%.
Take `Cc1ccc2nc(-c3ccc(C)c(NC(=O)CSc4ccc(Cl)cc4)c3)oc2c1`: the survival was 85%.
As for `CCOC(=O)c1[nH]cnc1C(=O)Nc1ccc(F)cc1`, the figure is 64%.
As to `COc1ccccc1NC(=O)c1c(-c2ccc(C)cc2)nnc2ccccc12`, the survival was 105%.
As for `CC(=O)c1cccc(NC(=O)CCCSc2nc(-c3ccco3)cc(C(F)(F)F)n2)c1`, the figure is 31% (active); as for `COc1ccc(C)cc1NC(=O)c1c(C(=O)Nc2cccc(C)c2C)sc2nc(C)cc(=O)n12`, 61% (active).
Turning to `COc1cc(Cl)c(C)cc1NC(=O)CCc1c(C)nc2c3cccnc3nn2c1C`, the survival was 87%.
As for `COc1ccc(CNC(=O)Cc2ccc(NC(=O)N3CCSc4ncccc43)cc2)cc1`, the figure is 95%.
As for `COc1ccccc1CC(=O)Nc1ccc2nc(Nc3cccc(C(F)(F)F)c3)cc(C)c2c1`, the survival was 92%.
As for `CC1CCN(S(=O)(=O)c2ccc3c(c2)N(CC(=O)N2CCN(c4ccc(Cl)cc4)CC2)C(=O)CO3)CC1`, the figure is 62%; as for `CCCCC(=O)OC1=C(C(=O)c2ccccc2)N(CCC)S(=O)(=O)c2ccccc21`, 18% (active); as for `CCCCNC(=O)C(CC)Sc1nnc(-c2ccc(F)cc2)c(-c2ccc(F)cc2)n1` (stereo not given), 83%.
As for `CC1Cc2ccccc2N1S(=O)(=O)c1nnc(NC(=O)c2ccccc2)s1` (stereo not given), the figure is 12% (active); as for `CCCCC(CC)CNC(=O)c1ccc(Cn2c(=O)[nH]c3cc(OC)c(OC)cc3c2=O)cc1` (stereo not given), 72%; as for `O=C(CCn1cnc2onc(-c3ccc(F)cc3)c2c1=O)N1CCN(c2ccccc2)CC1`, 60%.
On to `COc1ccc(CCn2c(=O)c3cccnc3n(CC(=O)Nc3c(C)cccc3C)c2=O)cc1OC`, for which the survival is 90%.
Take `O=C(Nc1ccc(F)cc1)N1CCCC(c2nc3c(nnn3Cc3ccccc3Cl)c(=O)[nH]2)C1` (stereo not given): the survival is 88%.
Consider `Fc1ccc(-c2nc(Nc3ccc(F)c(Cl)c3)nc3c2COc2ccccc2-3)cc1`, for which the survival was 55%.
In the case of `Cc1ccc(CCNC(=O)c2ccc3c(Cl)c4c(nc3c2)CCCC4)cc1`, the survival was 61%.
As for `Cc1ccc(CNC(=O)C2CCN(C(=O)N3CC(C)Oc4ccc(Cl)cc43)CC2)cc1` (stereo not given), the figure is 57%; as for `COc1ccccc1CNC(=O)CN1C(=O)CCc2cc(S(=O)(=O)N3CCOCC3)ccc21`, 135%.
As for `Brc1cccc(Nc2nc3nonc3nc2NCc2ccco2)c1`, the figure is 6% (active); as for `O=C(NCc1ccc(F)cc1)C(=O)NCC(c1ccco1)S(=O)(=O)c1cccs1` (stereo not given), 8% (active); as for `O=C(c1ccc2c(c1)N(Cc1ccccc1)C(=O)c1ccccc1S2(=O)=O)N1CCCCCC1`, 70%.
`Cc1ccc(NC(=O)CSc2nnc(C)s2)c(C)c1`: the survival was 67%.
As for `COc1cccc(CSc2nc3n(n2)C(c2cccnc2)C(C(=O)Nc2ccccc2C)=C(C)N3)c1` (stereo not given), the figure is 74%; as for `Cc1cccc(C(=O)NCC(=O)OCc2cc(=O)n3nc(C)sc3n2)c1`, 82%.
As for `CC(C)Cn1cc(NC(=O)NCc2ccccc2)c2ccccc2c1=O`, the survival was 74%.
As for `CSc1ncc(Cl)c(C(=O)NCc2ccc(C)cc2)n1`, the figure is 84%; as for `Cc1c(C(=O)NCCc2ccccc2)cccc1-n1cnc2cccnc21`, 75%.
As for `COc1ccc(CCNc2ncnc3c2c(-c2ccccc2)cn3-c2ccc(Cl)cc2)cc1OC`, the figure is 97%.
With `COc1ccc(-c2nnn(CC(=O)N(CC(=O)NCc3ccccc3)c3ccc4c(c3)OCCO4)n2)cc1OC`, the survival was 69%.
As for `Cc1ccc(CNc2nccn(-c3cc(C)cc(C)c3)c2=O)cc1`, the figure is 95%; as for `CC1=C(c2ccc(C)cc2)S(=O)(=O)NC1=NCc1cccc(F)c1`, 92%.
As for `CN1CCN(Cn2c(O)c(N=NC(=O)c3ccc(Br)cc3)c3cc(Br)ccc32)CC1`, the figure is 87%; as for `Cc1ccccc1OCC(=O)N1CCC(c2nc3ccccc3s2)CC1`, 51%.
As for `COc1ccc(-c2nnc(Nc3ccc(OC)c(C(N)=O)c3)c3ccccc23)cc1`, the figure is 41% (active); as for `O=C(NCCCN1CCCCC1)c1sc2ncccc2c1-n1cccc1`, 92%.
Consider `CCOc1ccccc1CNC(=O)c1cnn(-c2ccc(C)cc2)c1-n1cccc1`, for which the survival was 37% (active).
`CCOc1ccccc1NC(=O)Cn1c(=O)n(-c2ccc(Cl)cc2)c(=O)c2oc3ccccc3c21`: the survival is 69%.

Source of the values: PubChem BioAssay AID463173 (ICCB-Longwood Screening Facility, Harvard Medical School, 2010).
